Consider eight compounds from PubChem BioAssay.

Activity calls are given as the source filed them. Unless noted, no rule for the calls is given here.

For test [1], the system named is Wnt5a (protein binding on small-molecule microarray). Kind of test: Wnt5a binders on small-molecule microarray, primary screen, biophysical, 635/667 nm fluorescence (AID 1142).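 Also: fluorescence read at 667 nm with signal to noise per printed feature.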 Conditions: 635 nm fluorescence, higher = more signal.
A short description of test [2]: cell viability in Huh7 cells, primary screen, cytotoxicity control for HCV replication inhibitor project, CellTiter-Glo luminescence, basal, 48 h (AID 1143).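 Also: Huh7 hepatoma cells carrying a hepatitis C replication reporter with no stimulus; test concentration not given here.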 To be noted: Huh7 HCV replicon, higher = more signal, called active from +8 up or from −8 down.
Test [3] can be described thus: P. aeruginosa biofilm formation inhibitors, primary screen, PAO1 strain, BacTiter-Glo luminescence, LB-PBS (AID 1144). To be noted: 12 h, higher = more signal.
A short description of test [4]: CREB reporter modulators without forskolin, primary screen, cell-based, PC12, CRE-LacZ reporter, unstimulated (AID 1145). Conditions: no forskolin, luminescence, 4.5 h, higher = more signal, called active from +8 up or from −8 down.
Test [5] in a line: CREB reporter modulators under forskolin, primary screen, cell-based, PC12, CRE-LacZ reporter, forskolin-stimulated (AID 1146).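 Also: PC12 cells with 6xCRE LacZ reporter stimulated by forskolin 10 µM; beta-galactosidase reporter signal reflecting CREB driven transcription.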 To be noted: luminescence, 4.5 h, higher = more signal, called active from +8 up or from −8 down.
Test [6] deals with Streptavidin (Streptomyces avidinii) (UniProt P22629). Put plainly: streptavidin binders on small-molecule microarray, primary screen, artefact control for SMM compound annotation, biophysical, 635/667 nm fluorescence (AID 1147).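 Also: signal reflects streptavidin binding to arrayed compounds as a control protein.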 Conditions: streptavidin binding, higher = more signal.
Sequence of Streptavidin (Streptomyces avidinii) (P22629 whole entry, looked up): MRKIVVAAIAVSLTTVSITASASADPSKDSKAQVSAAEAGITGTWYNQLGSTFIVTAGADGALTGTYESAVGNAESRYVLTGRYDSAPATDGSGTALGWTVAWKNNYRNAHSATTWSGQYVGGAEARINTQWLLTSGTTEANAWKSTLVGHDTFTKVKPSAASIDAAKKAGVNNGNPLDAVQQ
A short description of test [7]: small-molecule binders of probe aInhba, primary screen, biochemical, small-molecule microarray, 635/667 nm fluorescence (AID 1148).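 Also: score merges 667nm spot fluorescence with signal-to-noise for antibody binding to printed compounds.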 Conditions: higher = more signal.
Test [8] concerns the target Torsin-1A (Homo sapiens) (UniProt O14656). Put plainly: torsin A binders from cell lysate, primary screen, small-molecule microarray, wild-type, 635/667 nm (AID 1149). Conditions: COS7 hTOR1A-WT lysate, 635 nm fluorescence, higher = more signal.
For test [9] the target is unchanged. Put plainly: small-molecule binders of mutant TOR1A in lysate, primary screen, cell lysate, small-molecule microarray, COS7 lysate, 635/667 nm fluorescence (AID 1150).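 Also: score pools 667 nm emission and signal to noise measuring lysate protein binding.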 Conditions: COS7 hTOR1A mutant lysate, 635 nm fluorescence, higher = more signal.
The subject of test [10] is Sonic hedgehog protein (Shh). Kind of test: small-molecule binders of Shh protein, primary screen, biochemical, small-molecule microarray, 635/667 nm fluorescence (AID 1151).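 Also: Shh protein binding to compounds spotted on small-molecule microarray slides; score combines spot fluorescence intensity with signal-to-noise across triplicate slides.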 Conditions: small-molecule microarray binding, 635 nm fluorescence; higher = more signal.
The nature of test [11]: E. coli DRC41 culture turbidity changes, primary screen, E. coli filamentation inducer project, strain DRC41, OD650, 48 h (AID 1152).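 Also: E. coli MC1000 strain DRC41 lacking acrAB efflux pump and sulA.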 Conditions: E. coli DRC41 (acrAB sulA), higher = more signal, called active from +8 up or from −8 down.
Test [12] in a line: small-molecule binders of probe aLefty1, primary screen, biochemical, small-molecule microarray, 635/667 nm fluorescence (AID 1153).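 Also: score merges spot fluorescence with signal-to-noise ratio from the scanned slide images.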 To be noted: higher = more signal.
Test [13] is described as follows: PSAC antagonists in infected red cells, primary screen, cell-based, P. falciparum Indochina, OD700, 1 h (AID 1154). To be noted: P. falciparum Indochina infected RBC osmotic lysis, higher = more signal, called active from +8 up or from −8 down.
A short description of test [14]: PSAC antagonists in infected red cells, primary screen, cell-based, P. falciparum Indochina, OD700, 2 h (AID 1155).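 Also: lysis reports solute entry through the parasite surface anion channel PSAC; channel blockers reduce lysis of infected cells.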 To be noted: P. falciparum Indochina infected erythrocytes, osmotic lysis OD700; higher = more signal, called active from +8 up or from −8 down.
A short description of test [15]: osmotic lysis modulators in infected erythrocytes, primary screen, PSAC antagonist project, cell-based, P. falciparum Indochina, OD700, 3 h (AID 1156). Conditions: higher = more signal, called active from +8 up or from −8 down.
The nature of test [16]: PSAC antagonists in infected red cells, primary screen, cell-based, P. falciparum Indochina, OD700, 18 h (AID 1157). Conditions: P. falciparum Indochina infected erythrocytes, osmotic lysis OD700, 18 h; higher = more signal, called active from +8 up or from −8 down.
Test [17] can be described thus: modulators of S6 phosphorylation in cells, primary screen, cell-based, A549, cytoblot, luminescence, serum-stimulated (AID 1158).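 Also: serum-stimulated A549 lung adenocarcinoma cells; signal is phosphorylated S6 detected by cytoblot immunostaining with HRP secondary.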 Conditions: A549 phospho-S6 cytoblot, 5 h, higher = more signal.
The target of test [18] is NADPH oxidase 2 (Homo sapiens) (UniProt P04839). Kind of test: NOX2-dependent H2O2 signal modulators, primary screen, NOX inhibitor project, cell-based, HEK293-NOX2, PMA-stimulated, Amplex Red fluorescence (AID 1159). Also: test concentration not given here. To be noted: 45 min, higher = more signal, called active from +8 up or from −8 down.
Sequence of NADPH oxidase 2 (Homo sapiens) (P04839 whole entry, looked up): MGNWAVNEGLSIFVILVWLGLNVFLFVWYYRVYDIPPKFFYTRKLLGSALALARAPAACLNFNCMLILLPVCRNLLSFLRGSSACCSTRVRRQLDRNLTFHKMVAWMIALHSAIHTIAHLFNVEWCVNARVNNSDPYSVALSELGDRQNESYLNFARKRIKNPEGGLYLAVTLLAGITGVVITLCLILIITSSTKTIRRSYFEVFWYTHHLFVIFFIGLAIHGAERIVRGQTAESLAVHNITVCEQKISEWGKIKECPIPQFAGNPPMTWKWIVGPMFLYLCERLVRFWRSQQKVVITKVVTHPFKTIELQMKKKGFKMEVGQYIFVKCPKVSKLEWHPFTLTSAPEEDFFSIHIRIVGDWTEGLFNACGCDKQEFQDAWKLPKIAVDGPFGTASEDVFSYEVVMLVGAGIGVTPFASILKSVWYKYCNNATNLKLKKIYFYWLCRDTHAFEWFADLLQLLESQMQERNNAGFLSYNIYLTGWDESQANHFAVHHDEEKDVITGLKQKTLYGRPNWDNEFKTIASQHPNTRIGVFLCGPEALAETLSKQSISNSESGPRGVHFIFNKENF
The target in test [19] is NADPH oxidase 4 (Homo sapiens) (UniProt Q9NPH5). Kind of test: NOX4-dependent H2O2 signal modulators, primary screen, NOX inhibitor project, cell-based, HEK293-NOX4, tetracycline-induced, Amplex Red fluorescence (AID 1160). Conditions: 45 min, higher = more signal, called active from +8 up or from −8 down.
Sequence of NADPH oxidase 4 (Homo sapiens) (Q9NPH5 whole entry, looked up): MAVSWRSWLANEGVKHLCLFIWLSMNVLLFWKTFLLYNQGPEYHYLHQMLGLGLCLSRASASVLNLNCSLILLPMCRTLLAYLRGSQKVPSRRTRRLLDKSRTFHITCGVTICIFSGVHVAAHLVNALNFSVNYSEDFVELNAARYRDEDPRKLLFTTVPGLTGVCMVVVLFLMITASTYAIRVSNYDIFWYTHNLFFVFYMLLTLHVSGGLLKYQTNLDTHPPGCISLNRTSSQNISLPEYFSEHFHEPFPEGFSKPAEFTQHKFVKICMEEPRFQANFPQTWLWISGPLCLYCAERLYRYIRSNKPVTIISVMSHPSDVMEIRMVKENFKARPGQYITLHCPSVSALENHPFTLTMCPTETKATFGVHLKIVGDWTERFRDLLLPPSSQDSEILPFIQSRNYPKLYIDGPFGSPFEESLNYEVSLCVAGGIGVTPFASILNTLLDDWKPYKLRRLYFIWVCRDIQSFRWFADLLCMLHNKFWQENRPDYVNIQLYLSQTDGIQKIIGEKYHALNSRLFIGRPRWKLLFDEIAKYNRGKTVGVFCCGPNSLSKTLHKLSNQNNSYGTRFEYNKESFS
Test [20] has as its target NADPH oxidase 5 (Homo sapiens) (UniProt Q96PH1). Put plainly: NOX5-dependent H2O2 signal modulators, primary screen, NOX inhibitor project, cell-based, HEK293-NOX5, Amplex Red fluorescence (AID 1161). To be noted: HEK293-NOX5, ionomycin, 45 min, higher = more signal.

Sequence of Torsin-1A (Homo sapiens) (O14656 whole entry, looked up): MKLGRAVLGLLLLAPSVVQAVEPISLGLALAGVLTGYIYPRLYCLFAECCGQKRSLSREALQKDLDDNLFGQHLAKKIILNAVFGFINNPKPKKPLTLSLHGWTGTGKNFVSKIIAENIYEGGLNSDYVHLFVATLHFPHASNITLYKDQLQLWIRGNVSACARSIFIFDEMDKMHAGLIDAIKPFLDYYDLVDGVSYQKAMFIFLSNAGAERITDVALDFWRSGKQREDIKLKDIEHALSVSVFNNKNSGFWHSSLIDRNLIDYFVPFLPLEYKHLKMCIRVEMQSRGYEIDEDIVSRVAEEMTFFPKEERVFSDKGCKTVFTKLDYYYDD
Sequence of NADPH oxidase 5 (Homo sapiens) (Q96PH1 whole entry, looked up): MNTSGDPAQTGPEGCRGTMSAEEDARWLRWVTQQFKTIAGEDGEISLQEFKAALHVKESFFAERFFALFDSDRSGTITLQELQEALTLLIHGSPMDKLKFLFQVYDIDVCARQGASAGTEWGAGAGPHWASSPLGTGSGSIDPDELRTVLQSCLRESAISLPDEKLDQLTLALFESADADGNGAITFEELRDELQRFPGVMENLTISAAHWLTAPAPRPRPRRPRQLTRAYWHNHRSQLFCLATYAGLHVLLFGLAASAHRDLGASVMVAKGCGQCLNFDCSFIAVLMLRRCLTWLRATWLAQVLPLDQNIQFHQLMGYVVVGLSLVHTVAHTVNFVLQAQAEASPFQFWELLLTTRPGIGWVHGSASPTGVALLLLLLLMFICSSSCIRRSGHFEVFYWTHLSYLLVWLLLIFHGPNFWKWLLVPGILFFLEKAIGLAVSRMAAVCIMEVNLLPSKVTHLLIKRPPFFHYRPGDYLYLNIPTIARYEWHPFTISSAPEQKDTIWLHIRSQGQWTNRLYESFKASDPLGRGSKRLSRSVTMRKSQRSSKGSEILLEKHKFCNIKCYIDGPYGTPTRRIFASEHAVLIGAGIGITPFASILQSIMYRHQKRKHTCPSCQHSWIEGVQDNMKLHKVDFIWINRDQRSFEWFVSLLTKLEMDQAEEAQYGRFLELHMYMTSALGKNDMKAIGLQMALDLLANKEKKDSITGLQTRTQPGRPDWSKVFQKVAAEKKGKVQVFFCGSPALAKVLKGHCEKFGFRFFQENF

As for `CON=C(C)CCN1CCc2nc(-c3ccccc3)c(-c3ccccc3)cc2C1`, the composite z-score in test [1] was -0.0635; in test [6], 1.33; in test [7], -0.05; with Torsin-1A (Homo sapiens) [8] it was 0.254; with Torsin-1A (Homo sapiens) [9], 0.007; in test [10], 0.872. Also, in test [12], the composite z-score was -0.0303. The z-score was -4.2 (inactive) in test [2]; -0.925 (inactive) in [3]; 2.22 (inactive) in [4]; -0.55 (inactive) in [5]; -0.944 (inactive) in test [11]; 3.74 (inactive) in [13]. Further, the z-score in test [14] was 1.17 (inactive); in [15], 1.69 (inactive); in test [16] it was 0.808 (inactive); in [17], -0.0181; in test [18], -6.35 (inactive); in [19], -2.6 (inactive). The same compound yielded a z-score in test [20] of -6.68.
For the compound `CO[C@H]1COC(=O)CC=C[C@H](C)[C@H](OC)COC(=O)[C@@H](C)NC(=O)CC=C[C@@H]1C`, the composite z-score in [1] is -0.0492; in [6], -0.201; in [7], -0.179; with Torsin-1A (Homo sapiens) [8], 2.9; with Torsin-1A (Homo sapiens) [9], 1.82; in test [10], 2.06. The same compound displayed a composite z-score in test [12] of -0.0939. The z-score in [2] was -0.379 (inactive); in test [3], -0.727 (inactive); in [4], 0.276 (inactive); in [5], 0.314 (inactive); in test [11], -0.619 (inactive); in test [13], -0.89 (inactive). For the same compound, the z-score in test [14] was -1.35 (inactive); in test [15], -0.14 (inactive); in test [16], -1.92 (inactive); in test [17] it was -0.365; in [18], -0.677 (inactive); in [19], 0.557 (inactive). This compound displayed a z-score in [20] of 0.197.
As to `CCOC(=O)[C@H](CC(C)C)NC(=O)CCC1CC(OC(=O)NCCc2ccc(F)cc2)CC2(CCCC(COC(=O)NCc3cccc(C(F)(F)F)c3)O2)O1` (stereo not given in full), the composite z-score is 0.0465 in test [1]; 0.0808 in test [6]; -0.0762 in [7]; 0.0857 with Torsin-1A (Homo sapiens) [8]; 0.147 with Torsin-1A (Homo sapiens) [9]; 0.909 in [10]. In test [12], this compound yielded a composite z-score of 0.0437. Also, the z-score in test [2] was 0.215 (inactive); in [3], 0.074 (inactive); in test [4], -0.437 (inactive); in test [5] it was 0.257 (inactive); in [11], 0.265 (inactive); in test [13] it was 6.76 (inactive). The z-score was 0.968 (inactive) in test [14]; 0.0716 (inactive) in [15]; 0.127 (inactive) in test [16]; -0.276 in test [17]; 0.61 (inactive) in test [18]; 0.703 (inactive) in [19]. Further, the z-score in [20] turned out to be 0.401.
With `CC(C)=NO[C@H](C)c1cn([C@@H]2COC[C@H]2O)nn1`, the composite z-score is 0.185 in test [1]; -0.085 in test [6]; -0.0963 in test [7]; 0.455 with Torsin-1A (Homo sapiens) [8]; 0.461 with Torsin-1A (Homo sapiens) [9]; 0.477 in test [10]. In test [12], this compound returned a composite z-score of -0.0518. In addition, the z-score in [2] is 0.495 (inactive); in test [3] it was -1.16 (inactive); in test [4], 0.099 (inactive); in test [5] it was -0.0851 (inactive); in test [11] it was 0.36 (inactive); in test [13], 0.813 (inactive). The z-score in [14] is 0.935 (inactive); in test [15], 0.627 (inactive); in [16] it was 0.489 (inactive); in test [17] it was 0.381; in [18], 0.0279 (inactive); in test [19] it was 0.549 (inactive). For the same compound, the z-score in test [20] is 0.595.
As for `CC#CCOCCC=C1c2ccccc2[C@@H](OC)[C@@H]1C`, the composite z-score was 0.179 in test [1]; -0.534 in test [6]; -0.122 in test [7]; 0.147 with Torsin-1A (Homo sapiens) [8]; 0.481 in the test with Torsin-1A (Homo sapiens) [9]; 0.584 in test [10]. In test [12], this compound registered a composite z-score of -0.0004. Moreover, the z-score in test [2] is 0.447 (inactive); in [3] it was -0.445 (inactive); in test [4], 1.42 (inactive); in test [5] it was -0.146 (inactive); in test [11], 0.673 (inactive); in [13] it was 1.25 (inactive). In addition, the z-score in [14] was -0.16 (inactive); in test [15] it was -0.156 (inactive); in test [16] it was 0.0739 (inactive); in test [17], -0.161; in [18] it was 0.114 (inactive); in [19] it was 0.936 (inactive). Moreover, the z-score in test [20] turned out to be 0.696.
With `COC(=O)CC=C[C@@H](C)[C@@H](C=NOC(C)CN1CCCCc2nc(C)c(C)cc21)OC` (stereo not given in full), the composite z-score in [1] is 0.263; in [6] it was 0.405; in [7], -0.239; with Torsin-1A (Homo sapiens) [8], 3.19; in the test with Torsin-1A (Homo sapiens) [9], 2.65; in test [10], 1.79. In test [12], this compound yielded a composite z-score of -0.0501. Also, the z-score in test [2] is -0.211 (inactive); in test [3], 0.763 (inactive); in test [4], 1.41 (inactive); in test [5], 0.802 (inactive); in [11], -0.0952 (inactive); in test [13], 1.78 (inactive). Further, the z-score in [14] was 0.322 (inactive); in [15] it was -0.29 (inactive); in test [16] it was 0.441 (inactive); in test [17] it was -0.637; in test [18], -2.01 (inactive); in test [19], -0.392 (inactive). The z-score in test [20] is -1.52.
As to `C[C@@H](c1ccccc1)N1C(=O)[C@H]2[C@H]3[C@H](O)[C@H](O)CC(=NOC[C@@H](O)COCc4ccco4)[C@H]3CC[C@H]2C1=O`, the composite z-score was -0.0017 in test [1]; -0.304 in [6]; -0.253 in [7]; 3.17 with Torsin-1A (Homo sapiens) [8]; 2.95 with Torsin-1A (Homo sapiens) [9]; 1.65 in [10]. The composite z-score in test [12] is -0.201. The z-score in test [2] was 0.523 (inactive); in test [3], 1 (inactive); in test [4], 1.5 (inactive); in test [5], 0.81 (inactive); in test [11] it was -0.309 (inactive); in [13] it was 2.04 (inactive). Also, the z-score is -0.0645 (inactive) in test [14]; 0.33 (inactive) in [15]; 0.332 (inactive) in [16]; -0.632 in test [17]; -1.37 (inactive) in test [18]; 0.529 (inactive) in [19]. Moreover, the z-score in [20] was found to be 0.122.
Take `COC(=O)[C@@H]1CC[C@H](C)[C@@H](c2ccc(Br)cc2)N1C[C@H](O)CN=[N+]=[N-]`: the composite z-score in test [1] was -0.106; in test [6] it was 0.127; in [7] it was -0.05; with Torsin-1A (Homo sapiens) [8] it was 0.386; in the test with Torsin-1A (Homo sapiens) [9] it was 0.827; in test [10], 0.26. Besides, in test [12], the composite z-score amounted to 0.181. Also, the z-score in test [2] is -0.999 (inactive); in test [3], -1.5 (inactive); in [4], -0.522 (inactive); in test [5], -0.369 (inactive); in [11], -0.972 (inactive); in test [13], 1.04 (inactive). In addition, the z-score is 0.852 (inactive) in test [14]; 0.48 (inactive) in [15]; 0.541 (inactive) in test [16]; 0.928 in [17]; -0.855 (inactive) in [18]; -1.08 (inactive) in test [19]. This compound registered a z-score in test [20] of -0.0951.
